Screening results as filed in PubChem BioAssay.
KinaseGlo FLuc – counter-screen: inhibitors of Kinase-Glo firefly luciferase. Q27757. Kinase-Glo luciferase, ATP luminescence, 8 min. Potency, µM (series often up to 38.3 µM), for inactives: at the highest dose activity change, negative = inhibition, actives largely listed as inhibitors. 0.28% of 200,000 active; note: nearly all actives have a fitted effect of over 60% in size
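Light output from Kinase-Glo luciferase with luciferin and 10 uM ATP in 50 mM imidazole pH 7.2, KCl, MgCl2, Tween 20, BSA; compound pin-delivered, 8-min ambient incubation, then luminescence read.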
LMNA splice mod – changes lamin A minigene splicing in HeLa cells; HeLa LMNA splicing GFP/RFP minigene ratio, 48 h; 0.01% of 200,000 active; Potency, µM (series often up to 46.1 µM), for inactives: at the highest dose ratio change, negative = inhibition, most hits filed as inhibitors; active = well fitted inhibition curve with a large enough effect in the signal ratio, with a control signal flat, not every such curve was filed as active; inconclusive = small, poorly fitted or top-dose-only effect, or effect the other way, or a change in a side signal; the % refers to the signal ratio
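S3 HeLa cells stably expressing lamin A-EGFP splicing minigene plus DsRed2, 600 cells/well, 48 h compound exposure at 37C. Laser-scanning cytometry; analysed as GFP (500-530 nm)/RFP (575-640 nm) total intensity ratio; 0.5% DMSO vehicle.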
IMPase Li inh – IMPase inhibition in cells with lithium potentiation; CHO-M1 cells, IP1 TR-FRET (IP-One), carbachol + lithium; Potency, µM (top dose mostly 59.4 µM), for the others: at the highest dose activity, negative = IMPase inhibition, most hits filed as inhibitors; 0.35% of 210,000 active; AID 1457;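 note: IP1 builds up when IMPase is blocked and the TR-FRET signal falls; plate controls were basal vehicle for no effect and high inhibitor control for full effect; nearly all actives have a fitted effect of over 50% in size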
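CHO cells stably expressing M1 receptor (2000/well, cultured 16–30 h) treated 30 min at 37C with compound plus low lithium. Cytosolic IP1 by TR-FRET (665/620 ratio and 620 channel) after 10 min lysis; AC50 by Hill fit.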
ALDH1A1 block – inhibitors of human aldehyde dehydrogenase 1A1; P00352; Purified ALDH1A1, NADH fluorescence, propionaldehyde substrate; Potency, µM (doses to about 75.3 µM), for inactives: at the highest dose activity, negative = inhibition, actives largely listed as inhibitors; 7.3% of 220,000 active; AID 1030; active = well fitted inhibition curve with a large enough effect, not every such curve was filed as active; inconclusive = small, poorly fitted or top-dose-only effect, or another doubt; inactive = no such curve, though single readings can be large or run the other way;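 note: plate controls were no enzyme wells and a reference inhibitor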
Target sequence (P00352 whole entry, looked up): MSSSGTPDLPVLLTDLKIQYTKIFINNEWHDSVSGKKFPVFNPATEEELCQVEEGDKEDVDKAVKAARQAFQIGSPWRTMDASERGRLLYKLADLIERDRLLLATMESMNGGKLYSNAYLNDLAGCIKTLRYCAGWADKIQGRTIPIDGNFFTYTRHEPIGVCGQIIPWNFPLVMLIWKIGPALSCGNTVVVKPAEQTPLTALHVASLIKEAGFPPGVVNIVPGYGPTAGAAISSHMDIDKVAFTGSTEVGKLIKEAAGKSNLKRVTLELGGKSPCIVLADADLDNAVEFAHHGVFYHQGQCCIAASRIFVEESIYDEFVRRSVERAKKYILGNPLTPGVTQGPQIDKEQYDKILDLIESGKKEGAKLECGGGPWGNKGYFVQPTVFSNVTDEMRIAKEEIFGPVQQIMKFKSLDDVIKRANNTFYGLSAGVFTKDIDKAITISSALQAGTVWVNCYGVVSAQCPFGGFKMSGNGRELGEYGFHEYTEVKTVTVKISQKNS
HPGD block – HPGD (human) dehydrogenase inhibition; P15428; purified HPGD, NADH fluorescence kinetic, PGE2 substrate; Potency, µM, inactives show at the top dose activity change, negative = inhibition, hits mostly inhibitors; 4.3% of 150,000 active; AID 894; active = well fitted inhibition curve with a large enough effect, not every such curve was filed as active; inconclusive = small, poorly fitted or top-dose-only effect, or another doubt; inactive = no such curve, though single readings can be large or run the other way
Target sequence (P15428 whole entry, looked up): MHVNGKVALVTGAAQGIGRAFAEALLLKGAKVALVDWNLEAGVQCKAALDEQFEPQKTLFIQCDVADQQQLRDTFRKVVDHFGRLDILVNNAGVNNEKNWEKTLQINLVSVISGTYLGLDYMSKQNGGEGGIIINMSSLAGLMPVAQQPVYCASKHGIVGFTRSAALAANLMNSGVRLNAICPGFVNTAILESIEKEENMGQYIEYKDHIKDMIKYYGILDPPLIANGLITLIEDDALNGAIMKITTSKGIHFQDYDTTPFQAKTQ
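NADH formation kinetics: reaction with 30 uM PGE2 and 1 mM NAD+ (final), 20 nM enzyme, Tris-HCl pH 8 with Tween 20, after 15 min compound preincubation at room temperature. Fluorescence change, last versus first of five reads.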
Numbers without * were called inactive; ? = inconclusive; . = not tested or not shown; [ ] = another dose, or the depositor's remark. Only some compounds are listed: those with a hit (about 9% of all), similar ones and a draw of the others. Unless noted, calls come from the whole dose curve; as a rule, active = well fitted curve in the direction sought with a large enough effect; inconclusive = small, poorly fitted or top-dose-only effect, or another doubt; inactive = no such curve, though single readings can be large; an effect the other way counts as inactive or inconclusive. Unless noted, % is set by controls: 0 for no effect and ±100 for the full control effect; potency is the fitted concentration of half-maximal effect.

SMILES	KinaseGlo FLuc	LMNA splice mod	IMPase Li inh	ALDH1A1 block	HPGD block
CCc1ccccc1N/N=C(/C)c1c(O)cc(C)oc1=O	0%	-10%[46 µM]	7%	7.9µM*	.
CCCc1ccc(-c2c(C)sc(N)c2C#N)cc1	0%	-2%	18%[38.3 µM]	20µM*	-26%
O=C1NCCCN1Cc1ccc(F)cc1Cl	-5%	-2%	15%[38.3 µM]	4.5µM*	-20%
COc1ccc2c(c1)[N+](=O)C(/C(C)=N/NC(N)=S)=C(C)[N+]2=O	-5%[7.66 µM]	.	-1%	3.2µM*	-19%
O=S(=O)(Nc1ccc2c(c1)OCCO2)c1ccc2oc3ccccc3c2c1	2%	?	28%[38.3 µM]	?	28µM*
CCOc1ccc(-n2c(=S)sc3c(=O)[nH]c(SCC(=O)C(C)(C)C)nc32)cc1	-1%	.	11%	7.1µM*	.
Cc1nc(-c2ccccc2)sc1C(=O)/C=C/c1ccc(Cl)cc1	-1%	?	10%[38.3 µM]	3.2µM*	-11%
O=C1c2ccccc2COc2ccc(O)cc21	-6%	4%	-9%[38.3 µM]	?	-12%
Cc1c(C(=O)NN)nc2ccccn12	1%	-14%	-3%	4.5µM*	-12%
O=C1NCCCC2c3c(cc(Br)c(O)c3Br)OC12N1CCCCC1 (stereo not drawn)	-3%	3%	23%[38.3 µM]	7.9µM*	13µM*
Cc1cccc(NC(=S)N(CCCN2CCOCC2)Cc2ccco2)c1	3%	.	4%	?	.
COCCn1nnnc1C(c1cc2cc(C)ccc2[nH]c1=O)N1CCCCCC1 (stereo not drawn)	2%	4%	16%[38.3 µM]	25µM*	-19%
CC(C)CC1NC(=O)N(CC(=O)NC2CCCc3ccccc32)C1=O (stereo not drawn)	-1%	?	-3%	3%	.
Cc1ccc(C)n1-c1ccc(C(=O)NN)s1	2%	-11%[46 µM]	3%	14µM*	.
COc1ccc(CCNC(=O)COC(=O)COc2ccc(C#N)cc2)cc1	-1%	-2%[46 µM]	-1%	6%	.
COC(=O)CC1c2ccccc2C=C(/C=C/c2ccc3c(c2)OCO3)N1C(=O)OC (stereo not drawn)	-5%[7.66 µM]	?	15%	?	?
CC(C)Sc1nnc(NC(=O)CCc2ccccc2)s1	0%	.	-8%	-1%	.
COc1ccc(CC(=O)Nc2ccc(-c3cn4ccc(C)cc4n3)cc2)cc1	-5%	-2%	8%[38.3 µM]	?	?
CC1=NNC(=O)C1CCC(=O)N/N=C/c1c(Cl)cccc1Cl (stereo not drawn)	-3%	3%[46 µM]	-9%	14%	.
Cc1cccc(-c2nnc(SCC(=O)N3c4ccccc4CCc4ccccc43)n2C)c1	-2%	-15%	5%	11µM*	-3%
O=C(Nc1ccccc1C(=O)N/N=C/c1ccco1)c1ccccc1	?	-2%	3%	-4%	-21%
Cc1nnc(SCC(=O)NCc2ccco2)n1-c1ccccc1	-1%	1%	-22%[38.3 µM]	3%	-7%
CCNc1ncc2nc(CCc3ccccc3)c(=O)n(C3CC3)c2n1	.	-13%	2%	?	.
CC(=O)Nc1ccc(C2C(C)CCC3C(=O)N4C(CCC(C)[C@@H]4c4ccc(NC(C)=O)cc4)C(=O)N32)cc1 (stereo partly drawn)	.	.	.	15%[13.5 µM]	.
Cc1cccc(NCc2ccc(O)c3ncccc23)c1C	-1%	?	-3%	10µM*	.
SMILES	KinaseGlo FLuc	LMNA splice mod	IMPase Li inh	ALDH1A1 block	HPGD block
Cc1c(C)n(CCC#N)c2ccccc12	3%	11%	-1%	6%	-11%
O=C(COc1ccc(OCc2ccccc2)cc1)NN=C1CCCC1	-5%	.	9%	8.9µM*	.
COCC(C)n1c(C)cc(C(=O)COC(=O)/C=C/c2cccc(F)c2)c1C (stereo not drawn)	3%	.	3%	3%	.
NC(CO)(CO)CO	2%[39.9 µM]	?	1%	6%	-2%
CN1CCN(C(=O)CCC(=O)c2ccc(F)cc2)CC1	-2%	4%	21%[38.3 µM]	-11%	-17%
O=C(Nc1cccc(-c2nc3ncccc3o2)c1)c1sc2cc(Cl)ccc2c1Cl	-1%	15%	11µM*	-13%	?
COc1ccc(C(=O)NCC23C=CC(O2)C2C(=O)N(Cc4ccccc4)C(=O)C23)cc1 (stereo not drawn)	0%	-13%	2%[38.3 µM]	7.9µM*	-7%
COC(=O)c1cc(NC(=S)NCc2ccc(Cl)cc2)cc(C(=O)OC)c1	3%	?	7%	11µM*	-25%
CCN(CC)S(=O)(=O)c1ccc(OC)c(-n2cnnn2)c1	6%	9%[46 µM]	4%	7.9µM*	.
C=CCN=C1CC(C)(C)C(C(=O)OC)C(O)=C1C(=O)CCC (stereo not drawn)	-2%	-5%[46 µM]	8%	3%	.
Clc1ccc(C[n+]2csc3ccccc32)cc1	-4%	8%	-3%	2.8µM*	16µM*
Cc1c(/C=N/NC(=O)c2ccc(O)cc2)c2ccccn2c1C(=O)c1ccc(F)cc1	-3%	?	2%	0%	-8%
Cc1ccccc1N=C1NC(=O)CS1	14%	6%	-2%[38.3 µM]	4%	-6%
COc1cc(SC)ccc1C(=O)NCCCOC(C)C	1%	-7%	23%[38.3 µM]	4%	-13%
O=C(CN(CC1CCCO1)C(=O)CNS(=O)(=O)c1ccc(Cl)cc1)NCC1CCCO1 (stereo not drawn)	-2%	-5%	6%	0%	-6%
CCN(CC)C(=O)C1CCCN(c2ccc([N+](=O)[O-])cc2/C=N/NC(=O)c2ccc([N+](=O)[O-])cc2)C1 (stereo not drawn)	3%	4%	-1%[38.3 µM]	?	-7%
O=C(COc1ccc(S(=O)(=O)N2CCCCC2)cc1)NCc1cccnc1	-1%	-2%	33%[38.3 µM]	-9%	-3%
CCCS(=O)(=O)N1CCN(S(=O)(=O)c2ccccc2[N+](=O)[O-])CC1	0%	.	5%	-6%	.
COc1ccc(CNc2nc(NCc3ccc(OC)cc3)n(C(=O)c3ccccc3[N+](=O)[O-])n2)cc1	-1%	-2%	10%[38.3 µM]	20µM*	-22%
COc1ccc(/C=C/c2cc(OC)c(OC)cc2CC[N+](C)(C)C)cc1	-3%	.	14%	-8%	?
COc1ccc(C/C(N)=N/OC(=O)c2cccs2)cc1	1%	?	1%	-1%	.
CCOc1ccc(NC(=O)CSc2nnc(C3CC3)n2C)cc1	1%	.	5%	6%	.
CCc1ccccc1NS(=O)(=O)c1ccc2[nH]cc(C(=O)NC3CCCC3)c(=O)c2c1	-2%	?	19%	20µM*	-28%
O=C(N/N=C/c1ccc2c(c1)OCO2)c1ccc2c(c1)OCCO2	-15%	?	4%	-12%	-21%
COc1ccc(S(=O)(=O)c2c(C)c(NS(=O)(=O)c3ccccc3)cc(C)c2O)cc1	.	.	14%	8.9µM*	.
O=C(CSC1CC(=O)N(CCc2ccccc2)C1=O)Nc1cccc(Cl)c1 (stereo not drawn)	8%	0%	-11%	-7%	7.9µM*
